This is an account of results in PubChem BioAssay AID588579 (National Center for Advancing Translational Sciences (NCATS), 2011).

Each structure is given as a SMILES string. The whole screen tested about 400,000 compounds, of which about 2,200 (0.55%) were called active. Not shown: some 1% with an inconclusive outcome. The sample holds actives, similar compounds and a random draw of the others, so the mix is not that of the screen. Calls follow the shape of the dose curve; as a rule, active = well fitted inhibition curve with a large enough effect; inconclusive = small, poorly fitted or top-dose-only effect, or another doubt; inactive = no such curve, though single readings can be large or run the other way.
% is scaled to controls: 0 for no effect and ±100 for the full control effect; potency is read from the fitted curve at half-maximal effect.

DNA polymerase kappa (Homo sapiens), sequence (Q9UBT6 whole entry, looked up): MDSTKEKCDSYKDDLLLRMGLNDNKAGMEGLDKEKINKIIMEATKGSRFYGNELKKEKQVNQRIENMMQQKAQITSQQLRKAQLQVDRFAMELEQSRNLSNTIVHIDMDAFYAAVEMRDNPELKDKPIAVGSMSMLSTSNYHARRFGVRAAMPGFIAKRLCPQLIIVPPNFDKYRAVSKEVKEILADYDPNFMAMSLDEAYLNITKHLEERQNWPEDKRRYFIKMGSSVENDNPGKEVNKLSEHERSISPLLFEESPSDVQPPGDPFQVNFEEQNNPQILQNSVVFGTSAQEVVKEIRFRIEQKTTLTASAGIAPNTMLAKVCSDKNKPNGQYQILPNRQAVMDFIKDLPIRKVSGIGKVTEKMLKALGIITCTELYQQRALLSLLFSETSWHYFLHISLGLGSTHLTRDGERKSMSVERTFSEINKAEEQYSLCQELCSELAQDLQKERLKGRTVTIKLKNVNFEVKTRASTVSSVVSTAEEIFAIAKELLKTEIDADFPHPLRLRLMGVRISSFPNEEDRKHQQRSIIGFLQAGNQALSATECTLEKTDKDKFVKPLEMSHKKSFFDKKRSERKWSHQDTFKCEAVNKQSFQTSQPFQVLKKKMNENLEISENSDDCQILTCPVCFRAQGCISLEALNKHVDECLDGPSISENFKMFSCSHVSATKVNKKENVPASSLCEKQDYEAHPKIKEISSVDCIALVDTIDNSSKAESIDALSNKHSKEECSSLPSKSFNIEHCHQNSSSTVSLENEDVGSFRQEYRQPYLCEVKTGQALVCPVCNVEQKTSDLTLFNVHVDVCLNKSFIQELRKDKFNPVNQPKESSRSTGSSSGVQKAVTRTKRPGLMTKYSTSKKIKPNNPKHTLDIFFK

This test addresses DNA polymerase kappa (Homo sapiens) (UniProt Q9UBT6). The test is described as follows: qHTS for Inhibitors of Polymerase Kappa. The conditions noted are these: purified Pol kappa, fluorescent DNA synthesis assay, 10 min; series mostly up to 107 µM; activity, negative = inhibition: at the top concentration. In a few lines: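 Here, compound and 10 nM enzyme are combined for 15 min at room temperature; adding 50 nM substrate (final) starts DNA synthesis, tracked by fluorescence at 0 and 10 min against buffer-only wells.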
Turning to `CCNc1ncc2ncc(=O)n(Cc3cccc(OC)c3)c2n1`, the “activity, negative = inhibition” value was 2.21% [at 60.1 µM] (inactive).

`COc1ccc(OC)c([C@H](O)CNC(=O)CN)c1`: the “activity, negative = inhibition” value is -13.4% [at 19.4 µM] (inactive).

Regarding `CCOc1ccccc1/C=c1\sc2nc(-c3ccco3)nn2c1=O`, the Potency was 89.1 µM (active).

With `N#Cc1c(N2CCCCC2)nc(N)c2c(N)nc(SCC(=O)O)cc12`, the Potency was 39.8 µM (active).

Take `Cc1ccc(-c2ncc(Cl)cc2-c2ccc(S(C)(=O)=O)cc2)cn1`: the “activity, negative = inhibition” value is 1.36% [at 60.1 µM] (inactive).

As to `COC(=O)N1CCC2(CCCN(c3ccncc3)C2)CC1`, the “activity, negative = inhibition” value was -15.3% [at 60.1 µM] (inactive).

With `N#Cc1ccccc1-c1ccc2ncnc(NCc3cccnc3)c2c1`, the activity, negative = inhibition is -18.2% [at 60.1 µM] (inactive).

For `O=C(O)c1c(Br)c(Br)c(Br)c(Br)c1C1c2ccc(O)cc2Oc2cc(O)ccc21`, the Potency is 1.12 µM (active).

Take `CC(C)(C)C1CCC(NC(=O)c2cnn3c2NC(=C2CC2)C=C3C(F)F)CC1` (centres undefined): the “activity, negative = inhibition” value was -4.04% (inactive).

For the compound `Cc1noc2ncnc(NCc3ccccc3Cl)c12`, the “activity, negative = inhibition” value was 6.87% (inactive).

As for `CC(C)(O)c1ccccc1CC[C@H](SCC1(CC(=O)O)CC1)c1cccc(/C=C/c2ccc3ccc(Cl)cc3n2)c1`, the “activity, negative = inhibition” value is -3.16% [at 19.4 µM] (inactive).

As for `CN(Cc1ccccc1)c1ccc(/C=C/c2ccnc3ccccc23)cc1`, the “activity, negative = inhibition” value was -15.7% (inactive).

Regarding `COc1ccccc1C(=O)NC(=O)COC(=O)c1ccco1`, the “activity, negative = inhibition” value was 4.84% (inactive).

Regarding `CCOC(OCC)OCC`, the activity, negative = inhibition is 11.2% [at 60.1 µM] (inactive).

As for `COC(=O)N1CCC[C@@]2(CCN(C(=O)NC(C)C)C2)C1`, the activity, negative = inhibition is 1.95% [at 60.1 µM] (inactive).

Take `COc1ccc(-c2ccnc(SCC(=O)N3CCOCC3)n2)cc1`: the “activity, negative = inhibition” value is -3.52% (inactive).

With `O=C1/C(=C\c2ccc([N+](=O)[O-])cc2)CS(=O)(=O)C/C1=C/c1ccc([N+](=O)[O-])cc1`, the Potency is 79.4 µM (active).

Regarding `O=C(c1cc2cc(Br)cc(Br)c2oc1=O)N1CCOCC1`, the “activity, negative = inhibition” value is -6.06% (inactive).

For the compound `C=C1C([C@@]2(C)C(OC(C)=O)CC(=O)O[C@@](C)(COC(C)=O)C2CC(=O)OC)C(OC=O)C(OC(=O)C(O)C(C)CC)[C@]2(C)C(c3ccoc3)CC(=O)C12O` (some centres undefined), the activity, negative = inhibition was -17.9% [at 60.1 µM] (inactive).

For `COC1=C/C(=C/c2c(N)n3nc(CC(=O)N4CCOCC4)sc3nc2=O)C=CC1=O`, the Potency was 79.4 µM (active).

Regarding `Brc1cccc[n+]1Cc1cccc(C[n+]2ccccc2Br)c1`, the “activity, negative = inhibition” value was -18.2% (inactive).

For the compound `CC(C)(C)C1C/C(=C/c2ccco2)C(=O)/C(=C/c2ccco2)C1` (centres undefined), the “activity, negative = inhibition” value was -25% (inactive).

Regarding `O=C(C[n+]1ccncc1)c1ccc2c(c1)CCCC2`, the “activity, negative = inhibition” value was 6.4% (inactive).

On to `O=C(Nc1cccc(F)c1)N1CC2(CCN(C(=O)c3cnccn3)CC2)C1`, for which the “activity, negative = inhibition” value was 4.72% [at 60.1 µM] (inactive).

`Cn1c(=O)c2ccccc2n(CC(=O)Nc2ccc3c(c2)OCCO3)c1=O`: the Potency result is “inactive”.

As for `COCOc1cc(O)c(C(=O)/C=C/c2ccc(OCOC)c(OCOC)c2)c(OCOC)c1`, the “activity, negative = inhibition” value is 8.25% (inactive).

Turning to `Nc1ncnc2nnsc12`, the “activity, negative = inhibition” value is -11.5% (inactive).

For `Cc1nc(SCC(=O)N2CCN(c3ccccc3)CC2)[nH]c(=O)c1C`, the “activity, negative = inhibition” value was 17.8% (inactive).

For the compound `NC(=O)C[n+]1cccc(C(N)=O)c1`, the “activity, negative = inhibition” value is -6.13% (inactive).

In the case of `SCc1nc2ccc(Cl)cc2[nH]1`, the “activity, negative = inhibition” value is 4.08% (inactive).

As to `CCNc1ncc2nc(CCc3ccccc3)c(=O)n(-c3ccc(OC)cc3)c2n1`, the “activity, negative = inhibition” value is -19% [at 60.1 µM] (inactive).

Regarding `COc1ccccc1-n1c(-c2cc(-c3ccco3)[nH]n2)n[nH]c1=S`, the Potency was 17.8 µM (active).

With `COc1ccc2c3c1OC1CC(O)C=C[C@@]31CCN(C)C2` (some centres undefined), the “activity, negative = inhibition” value is -10.1% [at 60.1 µM] (inactive).

As to `Cc1ccccc1-c1ccc(C(=O)O)s1`, the “activity, negative = inhibition” value is -9.91% (inactive).

For `COc1ccccc1CNc1ccnc(-c2c(C)noc2C)n1`, the “activity, negative = inhibition” value was 5.78% [at 60.1 µM] (inactive).

For the compound `COc1c(O)c2c(=O)cc(OC)c3c4c(OC)cc(=O)c5c(O)c(OC)c6c(c(c1C[C@@](C)(O)[C@H]6C(C)=O)c23)c54`, the “activity, negative = inhibition” value was -7.61% [at 60.1 µM] (inactive).

Turning to `C=CCC1CCC(=O)N2CCCC12` (centres undefined), the “activity, negative = inhibition” value was -5.47% [at 158 µM] (inactive).

As for `COc1cc(/C=C/C(=O)OCC(=O)Nc2cccc(Oc3ccccc3)c2)ccc1O`, the “activity, negative = inhibition” value is -8.89% (inactive).

On to `O=C(c1cnccn1)N1CCC2(CCCN(Cc3ccccc3)C2)CC1`, for which the “activity, negative = inhibition” value was -6.98% [at 60.1 µM] (inactive).
